FUS suppressor: suppressors of FUS proteinopathy in yeast | S. cerevisiae FUS-expressing, growth rescue, OD600, 24 h | Potency, µM (doses to about 76.6 µM), hits mostly activators | 390,000 tested, 0.24% active; note: nearly all actives have a fitted effect of over 55% in size
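Restored growth of FUS-toxic S. cerevisiae, read as 600 nm absorbance after 24 h at 30C in galactose medium (starting OD 0.005). Controls CP55940 and DMSO.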
TDP43 rescue: TDP-43 toxicity inhibition in yeast; TDP-43 expressing yeast growth rescue, BacTiter-Glo, 24 h; Potency, µM (top dose mostly 46.1 µM), usual class: activators; 410,000 tested, 1.8% active; note: nearly all actives have a fitted effect of over 50% in size
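Yeast cells expressing TDP-43 under galactose induction are exposed to compounds for 24 hr at 30 deg C. BacTiter-Glo luminescence measures growth, so protective compounds score as activators.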
Abeta yeast res: A-beta toxicity reversal in yeast. 410,000 tested, 0.063% active. Potency, µM (top dose mostly 46.1 µM), usual class: activators. yeast expressing A-beta42, growth rescue, OD600, 48 h; response scale: 0% DMSO, 100% iron-clioquinol control; note: nearly all actives have a fitted effect of over 55% in size
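Growth rescue measured by 600 nm absorbance after 48 h yeast culture at 30 C with compound. Values normalized between DMSO and an equimolar ferric chloride plus clioquinol control.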
Mito fusion yeast: mitochondrial division inhibition or fusion activation | S. cerevisiae fusion-defective mutant growth rescue, CellTiterGlo 48 h | Potency, µM (series often up to 46.1 µM), most hits filed as activators | 320,000 tested, 0.23% active | AID 485298; note: nearly all actives have a fitted effect of over 45% in size
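Compounds are tested for their ability to restore growth of mitochondrial fusion-defective yeast strains at non-permissive 37C in YPEG medium over 48 hours. Viability is quantified by luciferase luminescence.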
aSyn yeast inh: alpha-synuclein toxicity inhibition in yeast; AID 652106; Yeast expressing alpha-synuclein, growth rescue, BacTiter-Glo, 24 h; 370,000 tested, 0.14% active; Potency, µM (highest dose often 46.1 µM), hits mostly activators; note: nearly all actives have a fitted effect of over 65% in size
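Screening used galactose-induced yeast with toxic alpha-synuclein levels, exposed to compound for 24 hr at 30 deg C. Cell growth, read with BacTiter-Glo luminescence, gave the measured signal.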
A number is an active result; i = inactive; ? = inconclusive; nt = not tested or not shown; ! = repeats disagree; [ ] = remark or other dose. Sampled rows, rich in hits. Any-hit rate of the full collection: about 2.2%. Calls come from the whole dose curve; as a rule, active = well fitted curve in the direction sought with a large enough effect; inconclusive = small, poorly fitted or top-dose-only effect, or another doubt; inactive = no such curve, though single readings can be large; an effect the other way counts as inactive or inconclusive.

SMILES	FUS suppressor	TDP43 rescue	Abeta yeast res	Mito fusion yeast	aSyn yeast inh
O=C(CSc1nc2ccccc2n1CC(=O)N1CCCC1)NCc1ccc2c(c1)OCO2	i	i	i	2.8µM	i
C=CCN1C(=O)[C@@H](CC(=O)N2CCC(c3ccccc3)CC2)[C@]2(C(=O)OCC)CCCCC/C=C/12	i	nt	nt	nt	nt
C=CCN1[C@H](Cc2ccccc2)COc2cccc(N3CCSCC3)c2S1(=O)=O	i	nt	nt	nt	nt
O=C(CC1(O)C(=O)N(CCc2ccccc2)c2ccc(Br)cc21)c1ccc(F)cc1 (stereo not drawn)	?	i[9.22 µM]	?	nt	nt
CN(C)S(=O)(=O)c1cccc(NC(=O)CSc2nc3ccccc3n2-c2ccccc2)c1	nt	i	i	i	i
CCc1ccc(-c2cc(C)no2)cc1S(=O)(=O)Nc1ccc(Cl)cc1	?	22µM	i	nt	nt
CC(=O)N1CCCc2cc(S(=O)(=O)N3CCCC(C(=O)N4CCN(c5cc(C)ccc5C)CC4)C3)ccc21 (stereo not drawn)	13µM!	i	i	i	i
CCOc1ccc(OCC)c(NC(=O)CCc2nc3cccnc3n2-c2ccccc2)c1	i	i	i	nt	nt
COC(=O)[C@]12C[C@H](CC(=O)NCc3ccc(C)o3)C(=O)N(Cc3cccc4ccccc34)C1=C[C@H](C1CCCC1)O[C@@H]2C	28.2µM	nt	nt	nt	nt
Cc1cccc(OCCNc2ccc([N+](=O)[O-])cn2)c1	i	13µM	i	i	i
CCN(CC)C(=O)C1CCN(S(=O)(=O)c2c(C)noc2/C=C/c2cccc(C)c2)CC1	20µM	i	i	i	i
COc1ccc(/C=N\NC(=S)SCN2C(=O)C3CCC(C)(C2=O)C3(C)C)cc1 (stereo not drawn)	i	?	i	nt	?
O=S(=O)(c1ccccc1)c1nnn2c1nc(Nc1ccccc1)c1cc(Cl)ccc12	i	i	i	nt	nt
CCN1CCC(N(Cc2ccc3c(c2)OCO3)C(=O)Nc2cc(Cl)ccc2C(=O)OC)CC1	i	i	i	nt	nt
Cc1ccc(CNC(=O)C2CCN(S(=O)(=O)c3ccc4c(c3)CCCN4C(=O)C3CCC3)CC2)cc1	i	i	i	nt	nt
Cc1ccc(Cl)cc1N1CCN(C(=O)c2ccc(CS(=O)Cc3ccc(Cl)cc3)o2)CC1 (stereo not drawn)	?	20µM	i	i	?
COc1ccc(N2C(=O)CC(N3CCC(O)(c4ccc(Br)cc4)CC3)C2=O)cc1 (stereo not drawn)	i	20µM	i	i	i
CC(C)CC(=O)NC(=S)Nc1ccccc1N1CCCC1	i	i	7.08µM	i	i
O=C(NCc1ccccc1)c1cc2ccc3cccnc3c2[nH]1	i	i	i	nt	nt
COc1ccc(Nc2nc(N)nc(CSC(=S)N3CCN(c4ccccc4)CC3)n2)cc1	?	18µM	i	?	i
COc1ccc(-c2nc3ccccc3n2Cc2ccc(Cl)cc2)cc1	i	22.4µM	i	nt	nt
Cc1ccc(CSc2nnc(-c3cccnc3)o2)cc1	i	12.6µM	i	i	i
O=C(Nc1ccc(Oc2ccccc2)cc1)C1CCN(c2nnc(-n3cccc3)s2)CC1	i	nt	nt	nt	nt
COc1ccc(OC)c(C(=O)Cn2nnc3ccccc3c2=O)c1	i	i	i	i	i
CC(C)(C)OC(=O)[C@H](Cc1ccccc1)NC(=O)c1nc[nH]c1C(=O)NC1CCN(C(=O)OC(C)(C)C)CC1	?	i	i	i	i
SMILES	FUS suppressor	TDP43 rescue	Abeta yeast res	Mito fusion yeast	aSyn yeast inh
C=CCNC(=O)N1CCc2[nH]c3ccc(F)cc3c2C1	i	i	i	i	i
Cc1c(C(=O)N2CCCCCC2)c(S(=O)(=O)Nc2ccc(OC(F)(F)F)cc2)c(C)n1C	i	i	i	nt	nt
COC1=C(Nc2ccc(OC)cc2)C(=O)c2ccccc2C1=O	i	17.8µM	i	i	i
CCOc1ccc(NS(=O)(=O)c2cnc(Cl)c(Cl)c2)cc1	nt	i	i	i	i
C=C1C(=O)[C@]23C[C@H]1CC[C@H]2[C@]1(C)CCC[C@@](C)(C(=O)OC)[C@H]1C[C@@H]3O	i	nt	nt	nt	nt
CCCCN1C(C(=O)c2ccccc2)=C(OC(=O)CC)c2ccccc2S1(=O)=O	i	22.4µM	i	nt	nt
Clc1ccc(CSc2nnc(-c3c[nH]c4ccccc34)o2)cc1	i	i	i	i	i
CC1CCCC(NC(=O)COC(=O)c2ccc(N(C)C)cc2)C1C (stereo not drawn)	i	10µM	i	i	nt
CCCCN1C(=O)C(O)(CC(=O)c2ccc(C(C)(C)C)cc2)c2ccccc21 (stereo not drawn)	?	i	?	nt	nt
CCN(CC)c1ccc(NC(=O)CSc2nc3ccccc3c(=O)n2-c2cc(S(=O)(=O)N(C)C)ccc2C)cc1	35µM	i	i	i	i
O=C(Nc1ccc(Br)cc1)C1CCCC1	i	11µM	i	i	i
CCCCc1ccc(NC(=O)CC(C)C)cc1	i	11µM	i	i	i
c1ccc(-c2ccc3[nH]ccc3c2)cc1	i	13µM	i	i	i
COc1ccc(-c2nc3cnccn3c2Nc2ccc3c(c2)OCO3)cc1	28.2µM	i	i	i	i
O=C(COC(=O)c1cc(-c2ccc(F)cc2)nc2ccccc12)NCC1CCCO1 (stereo not drawn)	i	14µM	i	i	i
CCN1CCSc2ccc(C(=O)NCc3ccccc3C)cc21	i	35.5µM	i	i	i
O=C(Nc1ccccc1Sc1ccccc1)c1ccc(F)cc1	i	i	14.1µM	i	i
COc1cccc(-c2ccc3ncnc(NCc4cccc(F)c4)c3c2)c1	nt	nt	nt	i	nt
c1ccc(-c2nnc(N3CCN(c4ccccc4)CC3)nc2-c2ccccc2)cc1	i	i	i	i	i
O=[N+]([O-])c1ccc(O/N=[N+](\[O-])N2CCCCC2)c([N+](=O)[O-])c1	nt	nt	nt	nt	i
Cc1ccc(Nc2c3c(nc4nc(-c5cccs5)nn24)CCCC3)cc1F	i	i	i	nt	nt
COc1ccc(C(=O)C=Cc2ccc3c(c2)OCO3)cc1OC	i	14.1µM	i	nt	i
CC1=C(C(=O)Nc2ccc([N+](=O)[O-])cc2)C(c2cccc(C(F)(F)F)c2)NC(=S)N1c1ccccc1 (stereo not drawn)	10µM	i	i	i	i
NC(=S)Nc1cccc2cc3ccccc3cc12	i	?	i	i	i
COc1cccc(Nc2ccc3cc(S(=O)(=O)N4CCC(C)CC4)ccc3n2)c1	i	12.6µM	i	nt	nt
SMILES	FUS suppressor	TDP43 rescue	Abeta yeast res	Mito fusion yeast	aSyn yeast inh
CCOC(=O)CC[C@@]1(C(=O)OCC)C[C@@H](CC(=O)NCCCOC)C(=O)N2CCCC=C21	i	nt	nt	nt	nt
CCN(CC)C(=O)c1c(-c2ccccc2)c(-c2ccccc2)nn(C)c1=O	i	i	i	nt	nt
NC(=O)Nc1ccc(Cl)cc1	i	i	i	i	i
CCOc1cccc(NC(=O)C2CC(=O)N(C)C(=Nc3ccc(F)cc3)S2)c1 (stereo not drawn)	i	25µM	16µM	i	nt
COC(=O)c1c(SCC(=O)Nc2ccccc2OC)[nH]c2ccccc2c1=O	i	i	i	nt	nt
Cc1ccc(-c2cc(=O)[nH][nH]2)c(C)c1	i	i	i	i	i
Nc1cc2c(cc1Cl)-c1ccc(Cl)cc1C2	i	25.1µM	i	nt	i

Screening data: PubChem, National Center for Advancing Translational Sciences (NCATS)
